Test results reported in PubChem BioAssay.
Active and inactive are the calls of the source.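 The calls were made as follows, unless noted: active = inhibition of the reporter signal at or above 50%; inactive = inhibition below 50%.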

Legend:
[1] = inhibitors of TNFa-induced NFkB p65 translocation, primary screen, imaging, HUVEC, MLSMR starter and 10KST1 sets (AID 438;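 active = inhibition above 20% together with a positive visual image hit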;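 also: compound added about 3h40 before a 20 min TNFalpha stimulation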;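 as to inhibition: signal is the nuclear over cytoplasmic p65 intensity ratio per well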); conditions: HUVEC TNFa-induced p65 nuclear translocation; cell count: measured here: nuclei count (cytotoxicity indicator), at 2.08 µM; inhibition: at 2 µM, stronger effect = higher value, 0% TNFa-plus-vehicle, 100% no-TNFa wells
[2] = inhibitors of mutant huntingtin aggregation, primary screen, imaging, exon1htt(103Q)mCFP cells, high-content imaging (AID 483;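 active = visual image review flags a hit and inhibition of aggregation exceeds 20%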;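 also: compound exposure lasted 3 days before fixation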;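 as to nuclei count: percent of the per-plate median nuclei count of sample wells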); conditions: exon1htt(103Q)mCFP cell line, aggregate imaging, at 2 µM; inhibition of aggregation: stronger effect = higher value; nuclei count: measured here: cell count, toxicity
[3] = inhibitors of E-selectin induction by TNFa, primary screen, imaging, HUVEC, immunofluorescence, MLSMR starter and 10KST1 sets (AID 487;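 active = visually confirmed hit in the image check and inhibition above 20%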;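 as to inhibition: signal is fraction of cell area covered by stained E-selectin grains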;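 as to nuclei count: 100% = median nuclei count of all wells on the same plate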); conditions: HUVEC TNFalpha-induced E-selectin immunofluorescence imaging, at 2 µM; inhibition: stronger effect = higher value; nuclei count: measured here: cell number, toxicity
[4] = target: Voltage-gated potassium channel subunit beta-2 (Rattus norvegicus) (UniProt P62483); test: KvBeta enzyme negative modulators, primary screen, biochemical, NADPH fluorescence (AID 622;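 active = fluorescence slope higher than the sample average by over 3 SD, cut at about -0.22 in these data, passing the limit was not always enough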;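 also: slope of raw intensity against log time taken from 70 to 1610 s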); conditions: recombinant KvBeta, 4-cyanobenzaldehyde reduction, at 10 µM, stronger effect = higher value
[5] = target: Voltage-gated potassium channel subunit beta-2 (Rattus norvegicus) (UniProt P62483); test: KvBeta positive modulators, primary screen, biochemical, NADPH fluorescence (AID 623;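 active = NADPH fluorescence slope more negative than the mean of all samples by about 3 SD, 99.7% confidence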;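 also: fluorescence intensity change per second fitted from 20 to 320 s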); conditions: Recombinant KvBeta, NADPH fluorescence decrease slope, 10 min; at 10 µM; stronger effect = lower value
[6] = target: Alpha-2C adrenergic receptor (Homo sapiens) (UniProt P18825); test: modulators of alpha2C/GIRK thallium flux, primary screen, cell-based, HEK293 alpha2C/GIRK1/2 (AID 624;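 active = fluorescence slope after compound addition differing from the mean of all screened samples at 99.7% confidence, in either direction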;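 also: slope of fluorescence ratio to pre-addition baseline per second over 15 to 24 s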); conditions: thallium flux BTC fluorescence, at 10 µM, actives lie on both sides
[7] = inhibitors of Sendai virus-induced IRF3 signaling, primary screen, TLR/RLR signaling modifier project, cell-based, Sendai virus stimulus, luciferase, 10K MLSCN set (AID 602276;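 active = inhibition at or above 50% at 10 µM; inactive = inhibition below 50%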;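 also: firefly luciferase from ISG56 promoter only with Renilla not read in this screen; 0% = Sendai virus plus DMSO and 100% = medium plus DMSO without virus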); conditions: HEK293 RL24 IRF3 luciferase reporter, at 10 µM, stronger effect = higher value
[8] = inhibitors of poly I:C-induced TLR3 signaling, primary screen, cell-based, poly I:C stimulus, luciferase, 10K MLSCN set (AID 602277); conditions: HEK293-TLR3 RL24 IRF3 luciferase reporter, at 10 µM, stronger effect = higher value

Chain of Voltage-gated potassium channel subunit beta-2 (Rattus norvegicus) (P62483 whole entry, looked up): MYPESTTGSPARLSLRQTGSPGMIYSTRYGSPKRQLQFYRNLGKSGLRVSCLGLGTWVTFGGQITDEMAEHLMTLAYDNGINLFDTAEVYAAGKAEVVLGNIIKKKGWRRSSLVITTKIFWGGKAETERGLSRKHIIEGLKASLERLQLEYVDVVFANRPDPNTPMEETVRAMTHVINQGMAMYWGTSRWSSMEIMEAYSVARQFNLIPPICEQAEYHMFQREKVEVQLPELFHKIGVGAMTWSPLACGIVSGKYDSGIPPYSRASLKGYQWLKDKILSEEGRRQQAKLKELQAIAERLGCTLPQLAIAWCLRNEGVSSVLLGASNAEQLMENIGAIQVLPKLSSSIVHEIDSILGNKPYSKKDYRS
Chain of Alpha-2C adrenergic receptor (Homo sapiens) (P18825 whole entry, looked up): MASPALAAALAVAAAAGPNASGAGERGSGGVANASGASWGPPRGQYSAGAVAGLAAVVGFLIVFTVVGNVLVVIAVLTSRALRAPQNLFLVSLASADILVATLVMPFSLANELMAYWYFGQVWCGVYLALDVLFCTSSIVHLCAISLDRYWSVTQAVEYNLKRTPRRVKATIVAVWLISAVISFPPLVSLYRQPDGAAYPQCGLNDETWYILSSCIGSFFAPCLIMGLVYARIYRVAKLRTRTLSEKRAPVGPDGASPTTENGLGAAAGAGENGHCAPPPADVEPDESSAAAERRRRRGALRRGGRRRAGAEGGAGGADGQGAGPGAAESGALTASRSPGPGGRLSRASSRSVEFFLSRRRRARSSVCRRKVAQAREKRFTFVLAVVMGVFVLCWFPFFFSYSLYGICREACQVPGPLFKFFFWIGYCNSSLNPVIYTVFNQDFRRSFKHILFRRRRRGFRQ

SMILES | cell count [1] | inhibition [1] | inhibition of aggregation [2] | nuclei count [2] [%] | inhibition [3] | nuclei count [3] [%] | fluorescence slope [4] | NADPH fluorescence slope [5] | slope [6] | inhibition [7] | inhibition [8]
Cc1onc(-c2ccccc2Cl)c1C(=O)Nc1cnn(Cc2ccccc2)c1 | 545 | 1.1% (inactive) | -4% (inactive) | 121 | 15.1% (inactive) | 120 | -0.545 (inactive) | 6.7e-06 (inactive) | 0.00545 (inactive) | 14.3% (inactive) | 32.6% (inactive)
Cc1ccc2c(c1)-c1c(cnn1CC(=O)NC(C)CCc1ccco1)CO2 (stereo not drawn) | 799 | 4.6% (inactive) | -8% (inactive) | 119 | -62.3% (inactive) | 125 | -0.577 (inactive) | -2e-05 (inactive) | 0.00658 (inactive) | 11.5% (inactive) | 29.3% (inactive)
CC(=O)Nc1ccc(S(=O)(=O)N2CCN(C(=O)CCC3CCCC3)CC2)cc1 | 312 | -0.8% (inactive) | -12.8% (inactive) | 96.2 | -42.2% (inactive) | 129 | -0.581 (inactive) | 5.8e-05 (inactive) | 0.00522 (inactive) | 24.2% (inactive) | 10.7% (inactive)
Cc1ccc(S(=O)(=O)C2(C(=O)NC3CCCC3)CC2)cc1 | 463 | -4.2% (inactive) | -10.8% (inactive) | 110 | -58.4% (inactive) | 115 | -0.602 (inactive) | 1.6e-05 (inactive) | 0.00643 (inactive) | 13.7% (inactive) | 36.5% (inactive)
Cn1c(=O)c2c(nc(SCC(=O)N3CCCc4ccccc43)n2C)n(C)c1=O | 354 | -5.7% (inactive) | -9.7% (inactive) | 45.1 | -139% (inactive) | 115 | -0.361 (inactive) | -7.1e-05 (inactive) | 0.00482 (inactive) | -0.111% (inactive) | -6.19% (inactive)
Oc1cccc(Nc2nc(NCC3CCCO3)c3ccccc3n2)c1 (stereo not drawn) | 555 | -70.4% (inactive) | -4.4% (inactive) | 95.5 | -47.9% (inactive) | 104 | -0.612 (inactive) | 2.9e-05 (inactive) | 0.00401 (inactive) | 14.4% (inactive) | -32.6% (inactive)
Cc1ccc(S(=O)(=O)C2(C(=O)Nc3cccnc3)CC2)cc1 | 579 | 8.8% (inactive) | 14.7% (inactive) | 93.3 | -126% (inactive) | 98.8 | -0.573 (inactive) | -2.5e-05 (inactive) | 0.00528 (inactive) | 9.66% (inactive) | 28.7% (inactive)
O=C1C2C3C=CC(C3=C3CCCCC3)C2C(=O)N1c1ccccc1 (stereo not drawn) | 512 | -10.1% (inactive) | 3.7% (inactive) | 104 | -29.2% (inactive) | 103 | -0.61 (inactive) | -3.9e-06 (inactive) | 0.00655 (inactive) | 12.4% (inactive) | 16% (inactive)
CCOC(=O)C1CCN(c2c(NC3CCCCCCC3)c(=O)c2=O)CC1 | 897 | 2.8% (inactive) | -6.4% (inactive) | 103 | -53.1% (inactive) | 118 | -0.575 (inactive) | -4.2e-05 (inactive) | 0.00631 (inactive) | 9.6% (inactive) | 32.7% (inactive)
NC(=O)c1cc(-c2ccccc2)nc(N2CCOCC2)n1 | 532 | 6.7% (inactive) | -2.6% (inactive) | 91 | 25.8% (inactive) | 92.5 | -0.591 (inactive) | -4.3e-05 (inactive) | 0.00656 (inactive) | 8.52% (inactive) | 25.8% (inactive)
COc1ccc(C)cc1S(=O)(=O)N(C)CC(=O)Nc1ccc2c(c1)OCO2 | 505 | -15.7% (inactive) | 8.7% (inactive) | 94.7 | 26.3% (inactive) | 84.9 | -0.616 (inactive) | -5e-05 (inactive) | 0.00341 (inactive) | 12.3% (inactive) | 12.3% (inactive)
O=C(NCCSCc1ccco1)Nc1cccc(Cl)c1 | 502 | 3.6% (inactive) | -7.7% (inactive) | 99.9 | -67.4% (inactive) | 115 | -0.673 (inactive) | 1.6e-05 (inactive) | 0.0115 (inactive) | 2.33% (inactive) | -54.8% (inactive)
CN(C)S(=O)(=O)N1CCN(S(=O)(=O)c2ccc(F)cc2)CC1 | 787 | 3.6% (inactive) | -7% (inactive) | 103 | -118% (inactive) | 141 | -0.436 (inactive) | -9.3e-07 (inactive) | 0.00495 (inactive) | -20.1% (inactive) | -21% (inactive)
O=C(Nc1cccc2ccccc12)c1ccc(Br)o1 | 638 | 5.6% (inactive) | 7.9% (inactive) | 104 | 18.2% (inactive) | 94.7 | -0.437 (inactive) | -1.5e-05 (inactive) | 0.00359 (inactive) | 2.74% (inactive) | 19.8% (inactive)
CCN(CC)C(=O)Oc1ccc(NC(C)=O)cc1 | 383 | 2.1% (inactive) | 1.1% (inactive) | 99.8 | -27.3% (inactive) | 102 | -0.431 (inactive) | -6.8e-05 (inactive) | 0.00611 (inactive) | -1% (inactive) | 23% (inactive)
CCOC(=O)n1c(SCC(=O)N(CC)CC)nc2ccccc21 | 522 | 1% (inactive) | 10.7% (inactive) | 102 | 44.9% (inactive) | 93.9 | -0.597 (inactive) | -4.3e-05 (inactive) | 0.00594 (inactive) | 0.265% (inactive) | -26.4% (inactive)
CCOC(=O)C(C)C1(O)c2ccccc2-c2ncccc21 (stereo not drawn) | 316 | 4.9% (inactive) | -6.7% (inactive) | 117 | 6.6% (inactive) | 97.7 | -0.296 (inactive) | -6.5e-05 (inactive) | 0.00533 (inactive) | 4.67% (inactive) | 8.95% (inactive)
CCn1c(SCc2cc(=O)[nH]c3ccccc23)nc2c1c(=O)n(C)c(=O)n2C | 350 | 1% (inactive) | -9.3% (inactive) | 93.3 | -38.3% (inactive) | 99.2 | -0.336 (inactive) | -3.5e-05 (inactive) | 0.00504 (inactive) | 4.21% (inactive) | 14.7% (inactive)
NC(=O)CSc1nnc(-c2cnccn2)n1-c1ccccc1 | 625 | 3.8% (inactive) | -10.7% (inactive) | 102 | 19% (inactive) | 94.9 | -0.501 (inactive) | -4.9e-05 (inactive) | 0.0054 (inactive) | 20.2% (inactive) | 20.8% (inactive)
CC(=O)Nc1ccc(NC(=O)C(C)Oc2ccccc2F)cc1 (stereo not drawn) | 321 | 3.9% (inactive) | 9.4% (inactive) | 104 | 4.3% (inactive) | 112 | -0.65 (inactive) | 1.9e-05 (inactive) | 0.00945 (inactive) | 9.2% (inactive) | 12.4% (inactive)
COc1ccccc1N(C)S(=O)(=O)c1ccc(C(=O)NC2=NCCS2)cc1 | 458 | 10.9% (inactive) | 9.8% (inactive) | 95.4 | -38% (inactive) | 110 | -0.598 (inactive) | -2.8e-05 (inactive) | 0.00655 (inactive) | 2.13% (inactive) | 12% (inactive)
Cc1ccc(N(Cc2ccco2)C(=O)c2cccc(S(=O)(=O)N(C)C)c2)cc1 | 357 | 2.1% (inactive) | 25.6% (inactive) | 103 | 66% (inactive) | 97.5 | -0.393 (inactive) | -4.3e-06 (inactive) | 0.0037 (inactive) | 0.154% (inactive) | 14.9% (inactive)
Cc1c(C(=O)Nc2nnc(C(F)(F)F)s2)oc2ccccc12 | 778 | -8.8% (inactive) | -7.7% (inactive) | 121 | -57.7% (inactive) | 108 | -0.419 (inactive) | 2.3e-05 (inactive) | 0.00814 (inactive) | -13.9% (inactive) | -95.9% (inactive)
CCOC(=O)N1CCN(Cc2cc(=O)oc3ccc4ccccc4c23)CC1 | 472 | 16.9% (inactive) | 11.2% (inactive) | 93.3 | -64% (inactive) | 113 | -0.408 (inactive) | 8.3e-06 (inactive) | 0.0055 (inactive) | 16.9% (inactive) | 21.7% (inactive)
CCCCCCNC(=O)c1c(N)n(/N=C/c2ccco2)c2nc3ccccc3nc12 | 602 | 11.2% (inactive) | -16.8% (inactive) | 79.6 | 26.4% (inactive) | 104 | -0.251 (inactive) | -6e-06 (inactive) | 0.00525 (inactive) | 11.1% (inactive) | 8.29% (inactive)
COc1ccc(S(=O)(=O)NCCOc2ccccc2)cc1OC | 310 | -3.3% (inactive) | 8.7% (inactive) | 95.3 | -41.2% (inactive) | 96.1 | -0.439 (inactive) | -3.7e-05 (inactive) | 0.00599 (inactive) | 12.3% (inactive) | 22.2% (inactive)
C=Cn1c(N2CCOCC2)nc2c1c(=O)[nH]c(=O)n2C | 719 | 0.9% (inactive) | -2.7% (inactive) | 62.9 | 21.8% (inactive) | 115 | -0.412 (inactive) | -2.2e-05 (inactive) | 0.00579 (inactive) | 20% (inactive) | 20.4% (inactive)
CC(C)(C)NC(=O)COC(=O)c1snc(C(=O)NC2CCCCC2)c1N | 236 | 13.3% (inactive) | 3.3% (inactive) | 99.5 | -55.6% (inactive) | 96.2 | -0.586 (inactive) | 2.8e-05 (inactive) | 0.00501 (inactive) | 9.79% (inactive) | -26% (inactive)
